Active and inactive are the calls of the source.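 The calls were made as follows, unless noted: active = inhibition above 20% together with a positive visual image hit; inconclusive = visual image hit but inhibition not above 20%; inactive = no visual image hit.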
Experiments:
[1] = inhibitors of TNFa-induced NFkB p65 translocation, primary screen, imaging, HUVEC, MLSMR starter and 10KST1 sets (AID 438); settings: HUVEC TNFa-induced p65 nuclear translocation; cell count: measured here: nuclei count (cytotoxicity indicator), at 2.08 µM; inhibition: at 2 µM, stronger effect = higher value, 0% TNFa-plus-vehicle, 100% no-TNFa wells;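 also: compound added about 3h40 before a 20 min TNFalpha stimulation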;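 as to inhibition: signal is the nuclear over cytoplasmic p65 intensity ratio per well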
[2] = inhibitors of mutant huntingtin aggregation, primary screen, imaging, exon1htt(103Q)mCFP cells, high-content imaging (AID 483;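 active = visual image review flags a hit and inhibition of aggregation exceeds 20%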;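 also: compound exposure lasted 3 days before fixation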;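 as to nuclei count: percent of the per-plate median nuclei count of sample wells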); settings: exon1htt(103Q)mCFP cell line, aggregate imaging, at 2 µM; inhibition of aggregation: stronger effect = higher value; nuclei count: measured here: cell count, toxicity
[3] = inhibitors of E-selectin induction by TNFa, primary screen, imaging, HUVEC, immunofluorescence, MLSMR starter and 10KST1 sets (AID 487;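 active = visually confirmed hit in the image check and inhibition above 20%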;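 as to inhibition: signal is fraction of cell area covered by stained E-selectin grains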;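 as to nuclei count: 100% = median nuclei count of all wells on the same plate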); settings: HUVEC TNFalpha-induced E-selectin immunofluorescence imaging, at 2 µM; inhibition: stronger effect = higher value; nuclei count: measured here: cell number, toxicity
[4] = target: Voltage-gated potassium channel subunit beta-2 (Rattus norvegicus) (UniProt P62483); test: KvBeta enzyme negative modulators, primary screen, biochemical, NADPH fluorescence (AID 622;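 active = fluorescence slope higher than the sample average by over 3 SD, cut at about -0.22 in these data, passing the limit was not always enough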;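 also: slope of raw intensity against log time taken from 70 to 1610 s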); settings: recombinant KvBeta, 4-cyanobenzaldehyde reduction, at 10 µM, stronger effect = higher value
Sequence of Voltage-gated potassium channel subunit beta-2 (Rattus norvegicus) (P62483 whole entry, looked up): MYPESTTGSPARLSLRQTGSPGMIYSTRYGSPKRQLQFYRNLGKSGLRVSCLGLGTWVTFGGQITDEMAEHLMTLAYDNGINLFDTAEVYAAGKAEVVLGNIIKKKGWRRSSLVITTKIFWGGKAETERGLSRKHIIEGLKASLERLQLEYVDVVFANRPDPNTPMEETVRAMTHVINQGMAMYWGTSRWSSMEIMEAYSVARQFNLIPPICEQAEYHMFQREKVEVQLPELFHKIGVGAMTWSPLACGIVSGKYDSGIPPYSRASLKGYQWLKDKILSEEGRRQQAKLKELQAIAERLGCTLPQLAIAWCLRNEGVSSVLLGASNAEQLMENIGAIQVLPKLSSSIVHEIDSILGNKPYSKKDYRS

[5] = target: Voltage-gated potassium channel subunit beta-2 (Rattus norvegicus) (UniProt P62483); test: KvBeta positive modulators, primary screen, biochemical, NADPH fluorescence (AID 623;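 active = NADPH fluorescence slope more negative than the mean of all samples by about 3 SD, 99.7% confidence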;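 also: fluorescence intensity change per second fitted from 20 to 320 s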); settings: Recombinant KvBeta, NADPH fluorescence decrease slope, 10 min; at 10 µM; stronger effect = lower value
[6] = target: Alpha-2C adrenergic receptor (Homo sapiens) (UniProt P18825); test: modulators of alpha2C/GIRK thallium flux, primary screen, cell-based, HEK293 alpha2C/GIRK1/2 (AID 624;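 active = fluorescence slope after compound addition differing from the mean of all screened samples at 99.7% confidence, in either direction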;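 also: slope of fluorescence ratio to pre-addition baseline per second over 15 to 24 s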); settings: thallium flux BTC fluorescence, at 10 µM, actives lie on both sides
Sequence of Alpha-2C adrenergic receptor (Homo sapiens) (P18825 whole entry, looked up): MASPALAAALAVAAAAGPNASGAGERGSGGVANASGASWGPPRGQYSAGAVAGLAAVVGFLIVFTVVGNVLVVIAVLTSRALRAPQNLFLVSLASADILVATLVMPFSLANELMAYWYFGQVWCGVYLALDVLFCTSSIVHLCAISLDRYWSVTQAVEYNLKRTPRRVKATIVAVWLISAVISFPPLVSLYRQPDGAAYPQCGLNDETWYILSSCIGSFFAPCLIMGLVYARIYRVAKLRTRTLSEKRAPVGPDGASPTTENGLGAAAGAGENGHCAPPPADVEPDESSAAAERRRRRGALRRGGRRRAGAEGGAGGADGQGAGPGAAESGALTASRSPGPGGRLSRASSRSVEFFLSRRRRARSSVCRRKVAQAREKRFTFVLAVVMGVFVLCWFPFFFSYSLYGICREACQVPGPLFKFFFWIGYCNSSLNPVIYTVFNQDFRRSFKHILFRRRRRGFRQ

[7] = inhibitors of Sendai virus-induced IRF3 signaling, primary screen, TLR/RLR signaling modifier project, cell-based, Sendai virus stimulus, luciferase, 10K MLSCN set (AID 602276;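 active = inhibition at or above 50% at 10 µM; inactive = inhibition below 50%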;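 also: firefly luciferase from ISG56 promoter only with Renilla not read in this screen; 0% = Sendai virus plus DMSO and 100% = medium plus DMSO without virus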); settings: HEK293 RL24 IRF3 luciferase reporter, at 10 µM, stronger effect = higher value
[8] = inhibitors of poly I:C-induced TLR3 signaling, primary screen, cell-based, poly I:C stimulus, luciferase, 10K MLSCN set (AID 602277;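 active = inhibition of the reporter signal at or above 50%; inactive = inhibition below 50%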); settings: HEK293-TLR3 RL24 IRF3 luciferase reporter, at 10 µM, stronger effect = higher value

| Compound | cell count [1] | inhibition [1] | inhibition of aggregation [2] | nuclei count [2] [%] | inhibition [3] | nuclei count [3] [%] | fluorescence slope [4] | NADPH fluorescence slope [5] | slope [6] | inhibition [7] | inhibition [8] |
| --- | --- | --- | --- | --- | --- | --- | --- | --- | --- | --- | --- |
| O=C(C1CCCO1)N1CCN(C(c2ccccc2)c2ccccc2)CC1 (configuration not stated) | 412 | 2.5% (inactive) | 10.8% (inactive) | 97.1 | 32.4% (inactive) | 117 | -0.403 (inactive) | -2.6e-05 (inactive) | 0.00589 (inactive) | 13.8% (inactive) | 27.4% (inactive) |
| Cc1ccc(S(=O)(=O)NCCSc2nnnn2-c2ccc(C(N)=O)cc2)cc1 | 650 | -2.6% (inactive) | 2.1% (inactive) | 115 | -14.3% (inactive) | 111 | -0.564 (inactive) | 4.8e-06 (inactive) | 0.00721 (inactive) | -0.501% (inactive) | 12.6% (inactive) |
| O=C(Oc1ccc2c(c1)CCC2)N1CCOCC1 | 360 | 5.5% (inactive) | 6.4% (inactive) | 88.2 | 21.8% (inactive) | 81.4 | -0.393 (inactive) | 8.5e-06 (inactive) | 0.00612 (inactive) | -63.8% (inactive) | -185% (inactive) |
| CC(C)CN(CC(C)C)C(=O)C12CCC(C)(C(=O)C1)C2(C)C (configuration not stated) | 720 | -10.4% (inactive) | 13.7% (inactive) | 99.8 | -45.3% (inactive) | 115 | -0.452 (inactive) | 0.000106 (inactive) | 0.00697 (inactive) | -21.4% (inactive) | -2.9% (inactive) |
| O=C1COc2ccc(C(=O)COC(=O)CCc3ccc(S(=O)(=O)N4CCOCC4)cc3)cc2N1 | 410 | -1.9% (inactive) | 12.6% (inactive) | 90.4 | -119% (inactive) | 104 | -0.37 (inactive) | -5.9e-05 (inactive) | 0.00618 (inactive) | 4.84% (inactive) | 23.5% (inactive) |
| Cc1nnc(SC(=O)N2c3ccccc3Sc3ccccc32)s1 | 348 | 12% (inactive) | 39.8% (active) | 99.9 | 27.8% (inactive) | 107 | -0.31 (inactive) | -1.7e-05 (inactive) | 0.00696 (inactive) | 5.05% (inactive) | 65.9% (active) |
| Cc1cccn2c(=O)c3cc(C(=O)N4CCCc5ccccc54)n(C)c3nc12 | 232 | 15.9% (inactive) | 10.9% (inactive) | 98.7 | 29.9% (inactive) | 96 | -0.556 (inactive) | -3.1e-05 (inactive) | 0.00631 (inactive) | 6.77% (inactive) | 17.7% (inactive) |
| COc1ccc(NC(=O)c2oc3ccc(S(=O)(=O)N4CCC5(CC4)OCCO5)cc3c2C)cc1 | 209 | -4.4% (inactive) | 10% (inactive) | 83.1 | -77.8% (inactive) | 121 | -0.447 (inactive) | 4.2e-05 (inactive) | 0.00642 (inactive) | 3.21% (inactive) | 10.5% (inactive) |
| O=C(CC(Cc1ccccc1)C(=O)O)NCCc1ccc2c(c1)OCO2 (configuration not stated) | 775 | -6.3% (inactive) | -0.6% (inactive) | 107 | -161% (inactive) | 145 | -0.424 (inactive) | -3.2e-05 (inactive) | 0.00395 (inactive) | -2.67% (inactive) | 23.4% (inactive) |
| CC(=O)c1c(C)[nH]c(C(=O)OCc2nnc(-c3ccccc3)o2)c1C | 757 | -7.8% (inactive) | -14.5% (inactive) | 122 | -43.7% (inactive) | 110 | -0.639 (inactive) | 4.8e-05 (inactive) | 0.00623 (inactive) | 14.6% (inactive) | 12.4% (inactive) |
| O=S(=O)(c1ccc(F)cc1)N1CCC(N2CCCC2)CC1 | 621 | 12.4% (inactive) | 5.9% (inactive) | 107 | 12.6% (inactive) | 107 | -0.537 (inactive) | -4.2e-05 (inactive) | 0.00636 (inactive) | 6.84% (inactive) | 45.9% (inactive) |
| C/C(N)=C(/C#N)C(=O)COC(=O)c1cc(S(=O)(=O)N2CCCCC2)ccc1C | 508 | 7.7% (inactive) | -28.1% (inactive) | 104 | 12.6% (inactive) | 85.7 | -0.366 (inactive) | 1.2e-05 (inactive) | 0.00665 (inactive) | 7.49% (inactive) | 6.72% (inactive) |
| COC(=O)CN1C(=O)C(O)(CC(=O)c2ccc(C)cc2)c2cc(Br)ccc21 (configuration not stated) | 612 | 2.9% (inactive) | -6% (inactive) | 94.5 | -49.2% (inactive) | 113 | -0.436 (inactive) | -4.5e-05 (inactive) | 0.00497 (inactive) | 4.14% (inactive) | -1.15% (inactive) |
| CCn1c(SCC(=O)Nc2cc(C)on2)nc2sc3c(c2c1=O)CCCC3 | 470 | -16.6% (inactive) | 4% (inactive) | 118 | -26.9% (inactive) | 110 | -0.4 (inactive) | 1.4e-06 (inactive) | 0.00722 (inactive) | -5.69% (inactive) | 98.9% (active) |
| Cc1sc2ncnc(SCC(=O)N3CCCC3)c2c1C | 369 | 3.5% (inactive) | -6.6% (inactive) | 112 | -32.3% (inactive) | 108 | -0.433 (inactive) | -0.000107 (inactive) | 0.00701 (inactive) | 8.17% (inactive) | 6.41% (inactive) |
| O=C(Nc1ccc(N2C(=O)C3C4C=CC(C4)C3C2=O)cc1)Nc1cccnc1 (configuration not stated) | 426 | 0% (inactive) | -7.7% (inactive) | 104 | -33.4% (inactive) | 112 | -0.334 (inactive) | -2.1e-05 (inactive) | 0.00357 (inactive) | 7.37% (inactive) | 3.82% (inactive) |
| Clc1ccccc1OCCCCn1ccnc1 | 425 | -0.2% (inactive) | -10.9% (inactive) | 97.3 | 14.5% (inactive) | 106 | -0.464 (inactive) | -5.3e-05 (inactive) | 0.0106 (active) | -3.32% (inactive) | 5.03% (inactive) |
| COc1ccccc1N1CCN(C(CNS(=O)(=O)c2cc(F)ccc2F)c2cccnc2)CC1 (configuration not stated) | 557 | 7.2% (inactive) | -5.9% (inactive) | 96.7 | -5% (inactive) | 108 | -0.359 (inactive) | -5.8e-05 (inactive) | 0.00529 (inactive) | 9.38% (inactive) | 22.5% (inactive) |
| CC(C)OC(=O)C1C2C=CC3(CN(Cc4cccs4)C(=O)C13)O2 (configuration not stated) | 469 | 5% (inactive) | 0.9% (inactive) | 83.9 | -92.4% (inactive) | 111 | -0.533 (inactive) | -1.6e-05 (inactive) | 0.005 (inactive) | 20.6% (inactive) | 32.2% (inactive) |
| COc1ccc(CC(=O)Nc2ccc(OC)c(NC(=O)c3ccco3)c2)cc1 | 580 | 22% (active) | 4% (inactive) | 99.6 | -70.8% (inactive) | 146 | -0.417 (inactive) | 9.4e-05 (inactive) | 0.00901 (inactive) | -27.5% (inactive) | -49.2% (inactive) |
| Cn1c(N2CCC(C(N)=O)CC2)nc2c1c(=O)n(Cc1ccc(Br)cc1)c(=O)n2C | 537 | -2.7% (inactive) | 4.3% (inactive) | 97.3 | 24.2% (inactive) | 95.1 | -0.571 (inactive) | -2.3e-05 (inactive) | 0.00671 (inactive) | 6.03% (inactive) | 1.39% (inactive) |
| C=CCn1c(COc2cccc(C)c2)nnc1SCC(=O)NC(=O)NCc1ccco1 | 365 | -10.6% (inactive) | 23.8% (inactive) | 86.7 | 6.1% (inactive) | 113 | -0.405 (inactive) | 3.1e-05 (inactive) | 0.00673 (inactive) | 16.1% (inactive) | 30.1% (inactive) |
| Cc1ccc(C)c2[nH]c(=O)c(CCNC(=O)c3ccc(Br)o3)cc12 | 327 | -9.8% (inactive) | 14.1% (inactive) | 87 | 23.8% (inactive) | 97.7 | -0.481 (inactive) | -0.000268 (inactive) | 0.00492 (inactive) | -1.8% (inactive) | -1.41% (inactive) |
| S=C(NCC1CCCO1)n1nnc2ccccc21 (configuration not stated) | 718 | -5.9% (inactive) | -2.9% (inactive) | 94.6 | 52% (inactive) | 92.8 | -0.399 (inactive) | 4.6e-05 (inactive) | 0.00794 (inactive) | 12.9% (inactive) | 13.5% (inactive) |
| COC(=O)c1ccc(COc2ccc(C3C4=C(CCCC4=O)Nc4onc(C)c43)cc2)cc1 (configuration not stated) | 303 | -4.7% (inactive) | -8.3% (inactive) | 112 | -68.7% (inactive) | 118 | -0.479 (inactive) | -1.7e-05 (inactive) | 0.00693 (inactive) | -12.9% (inactive) | -23% (inactive) |
| C=C(C)COc1ccc(-c2nc(N)ncc2-c2ccc(OC)cc2)c(O)c1 | 278 | -9.5% (inactive) | 24.6% (inactive) | 69.5 | -120% (inactive) | 111 | -0.433 (inactive) | -2.4e-05 (inactive) | 0.00614 (inactive) | 5.72% (inactive) | 27.1% (inactive) |
| CCOc1ccccc1N1C(=O)c2ccc(C(=O)Nc3cccnc3)cc2C1=O | 594 | 0.8% (inactive) | 1.8% (inactive) | 105 | -38.7% (inactive) | 109 | -0.482 (inactive) | 1.2e-05 (inactive) | 0.00693 (inactive) | 11.8% (inactive) | 21% (inactive) |

Reference: PubChem BioAssay
